Hit rate of the full screen: of about 5,500 compounds, about 2,000 (36%) were called active. About 18% were inconclusive and are not listed. Rule as the data show it: active = normalized growth mostly below about 0.91 (no sharp cut-off); inconclusive = no clear call, values can overlap the other calls; inactive = mostly above about 0.92. Some of the results follow.
Assay: chemical genetic growth profiling, strain panel (AID 1159580);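 also: tested at 20 µM; growth read once vehicle control cultures reached saturation at 30 °C; 1 = growth at the plate median or of vehicle wells; lower values mean less growth of the strain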
Conditions: growth OD
[1] = S. cerevisiae deletion strains, locus YDL101C, strain DUN1, stronger effect = lower value
[2] = S. cerevisiae deletion strains, locus YHR030C, strain SLT2, stronger effect = lower value

Measured: normalized growth

FC(F)(F)c1cc(Cl)c2nsnc2c1
inactive: S. cerevisiae deletion strains, locus YAL013W, strain DEP1, stronger effect = lower value 1 | S. cerevisiae deletion strains, locus YBR229C, strain ROT2, stronger effect = lower value 0.993 | [1] 1.01 | S. cerevisiae deletion strains, locus YDR150W, strain NUM1, stronger effect = lower value 1 | S. cerevisiae deletion strains, locus YEL061C, strain CIN8, stronger effect = lower value 0.99 | S. cerevisiae deletion strains, locus YGR078C, strain PAC10, stronger effect = lower value 0.997 | S. cerevisiae deletion strains, locus YGR229C, strain SMI1, stronger effect = lower value 1 | [2] 1.02 | S. cerevisiae deletion strains, locus YHR087W, strain rtc3, stronger effect = lower value 1.01 | S. cerevisiae deletion strains, locus YJL187C, strain SWE1, stronger effect = lower value 0.99 | S. cerevisiae deletion strains, locus YJR043C, strain POL32, stronger effect = lower value 0.998 | S. cerevisiae deletion strains, locus YJR075W, strain HOC1, stronger effect = lower value 0.985 | S. cerevisiae deletion strains, locus YLR039C, strain RIC1, stronger effect = lower value 0.991 | S. cerevisiae deletion strains, locus YLR058C, strain SHM2 (second series), stronger effect = lower value 0.993 | S. cerevisiae deletion strains, locus YLR085C, strain ARP6, stronger effect = lower value 1.01 | S. cerevisiae deletion strains, locus YLR262C, strain YPT6, stronger effect = lower value 0.974 | S. cerevisiae deletion strains, locus YML094W, strain GIM5, stronger effect = lower value 1.06 | S. cerevisiae deletion strains, locus YMR219W, strain ESC1, stronger effect = lower value 1 | S. cerevisiae deletion strains, locus YMR263W, strain SAP30, stronger effect = lower value 1 | S. cerevisiae deletion strains, locus YMR307W, strain GAS1, stronger effect = lower value 1.01 | S. cerevisiae deletion strains, locus YNL153C, strain GIM3, stronger effect = lower value 0.996 | S. cerevisiae deletion strains, locus YNL298W, strain CLA4 (second series), stronger effect = lower value 0.993 | S. cerevisiae deletion strains, locus YNL322C, strain KRE1, stronger effect = lower value 0.995 | S. cerevisiae deletion strains, locus YNR030W, strain Alg12, stronger effect = lower value 1.01 | S. cerevisiae deletion strains, locus YPL055C, strain LGE1, stronger effect = lower value 1.03 | S. cerevisiae deletion strains, locus YPL241C, strain CIN2, stronger effect = lower value 1.08 | S. cerevisiae deletion strains, locus YPR135W, strain CTF4, stronger effect = lower value 1.03 | S. cerevisiae strains, strain wild type, stronger effect = lower value 0.987

O=S(=O)(NCc1ccc(C(F)(F)F)cc1)c1cc(Br)c(Br)s1
inactive: S. cerevisiae deletion strains, locus YAR019C, strain CDC15, stronger effect = lower value 0.987 | S. cerevisiae deletion strains, locus YBL105C, strain PKC1, stronger effect = lower value 0.969 | S. cerevisiae deletion strains, locus YBR135W, strain CKS1, stronger effect = lower value 0.971 | S. cerevisiae deletion strains, locus YBR136W, strain MEC1, stronger effect = lower value 0.985 | S. cerevisiae deletion strains, locus YBR160W, strain CDC28, stronger effect = lower value 0.966 | S. cerevisiae deletion strains, locus YDL017W, strain CDC7, stronger effect = lower value 0.967 | S. cerevisiae deletion strains, locus YDL028C, strain MPS1, stronger effect = lower value 0.984 | [1] 0.975 | S. cerevisiae deletion strains, locus YDL108W, strain KIN28, stronger effect = lower value 0.974 | S. cerevisiae deletion strains, locus YDL132W, strain cdc53, stronger effect = lower value 0.973 | S. cerevisiae deletion strains, locus YDL214C, strain PRR2, stronger effect = lower value 0.786 | S. cerevisiae deletion strains, locus YDR052C, strain DBF4, stronger effect = lower value 0.979 | S. cerevisiae deletion strains, locus YDR054C, strain cdc34, stronger effect = lower value 0.973 | S. cerevisiae deletion strains, locus YDR226W, strain ADK1, stronger effect = lower value 0.984 | S. cerevisiae deletion strains, locus YDR477W, strain SNF1, stronger effect = lower value 0.856 | S. cerevisiae deletion strains, locus YER123W, strain YCK3, stronger effect = lower value 0.747 | S. cerevisiae deletion strains, locus YER133W, strain GLC7, stronger effect = lower value 0.794 | S. cerevisiae deletion strains, locus YFL009W, strain cdc4, stronger effect = lower value 0.979 | S. cerevisiae deletion strains, locus YFL029C, strain CAK1, stronger effect = lower value 0.982 | S. cerevisiae deletion strains, locus YFR003C, strain YPI1, stronger effect = lower value 0.974 | S. cerevisiae deletion strains, locus YFR019W, strain FAB1, stronger effect = lower value 0.845 | S. cerevisiae deletion strains, locus YFR028C, strain CDC14, stronger effect = lower value 0.967 | S. cerevisiae deletion strains, locus YGR040W, strain KSS1, stronger effect = lower value 0.818 | S. cerevisiae deletion strains, locus YGR052W, strain FMP48, stronger effect = lower value 0.729 | S. cerevisiae deletion strains, locus YGR092W, strain DBF2, stronger effect = lower value 0.801 | S. cerevisiae deletion strains, locus YHR079C, strain IRE1, stronger effect = lower value 0.813 | S. cerevisiae deletion strains, locus YHR205W, strain SCH9, stronger effect = lower value 0.618 | S. cerevisiae deletion strains, locus YIL147C, strain SLN1, stronger effect = lower value 0.98 | S. cerevisiae deletion strains, locus YJL095W, strain BCK1, stronger effect = lower value 0.741 | S. cerevisiae deletion strains, locus YJL128C, strain PBS2, stronger effect = lower value 0.924 | S. cerevisiae deletion strains, locus YJL157C, strain FAR1, stronger effect = lower value 0.872 | S. cerevisiae deletion strains, locus YJR016C, strain ILV3, stronger effect = lower value 0.98 | S. cerevisiae deletion strains, locus YJR066W, strain TOR1 (second series), stronger effect = lower value 0.794 | S. cerevisiae deletion strains, locus YJR066W, strain TOR1, stronger effect = lower value 0.689 | S. cerevisiae deletion strains, locus YKL067W, strain YNK1, stronger effect = lower value 0.835 | S. cerevisiae deletion strains, locus YKL193C, strain SDS22, stronger effect = lower value 0.967 | S. cerevisiae deletion strains, locus YKL203C, strain TOR2, stronger effect = lower value 0.851 | S. cerevisiae deletion strains, locus YLR133W, strain CKI1, stronger effect = lower value 0.839 | S. cerevisiae deletion strains, locus YLR403W, strain SFP1, stronger effect = lower value 0.808 | S. cerevisiae deletion strains, locus YML070W, strain DAK1, stronger effect = lower value 0.797 | S. cerevisiae deletion strains, locus YMR001C, strain CDC5, stronger effect = lower value 0.964 | S. cerevisiae deletion strains, locus YMR205C, strain PFK2 (second series), stronger effect = lower value 0.831 | S. cerevisiae deletion strains, locus YMR277W, strain FCP1, stronger effect = lower value 0.965 | S. cerevisiae deletion strains, locus YNL006W, strain LST8, stronger effect = lower value 0.98 | S. cerevisiae deletion strains, locus YNL020C, strain ARK1, stronger effect = lower value 0.838 | S. cerevisiae deletion strains, locus YNL161W, strain CBK1, stronger effect = lower value 0.969 | S. cerevisiae deletion strains, locus YNL183C, strain NPR1, stronger effect = lower value 0.659 | S. cerevisiae deletion strains, locus YNL207W, strain RIO2, stronger effect = lower value 0.977 | S. cerevisiae deletion strains, locus YNL222W, strain SSU72, stronger effect = lower value 0.967 | S. cerevisiae deletion strains, locus YNL307C, strain MCK1 (second series), stronger effect = lower value 0.846 | S. cerevisiae deletion strains, locus YOL078W, strain AVO1, stronger effect = lower value 0.969 | S. cerevisiae deletion strains, locus YOL136C, strain PFK27, stronger effect = lower value 0.811 | S. cerevisiae deletion strains, locus YOR061W, strain CKA2, stronger effect = lower value 0.848 | S. cerevisiae deletion strains, locus YOR119C, strain RIO1, stronger effect = lower value 0.772 | S. cerevisiae deletion strains, locus YOR231W, strain MKK1, stronger effect = lower value 0.792 | S. cerevisiae deletion strains, locus YOR329C, strain SCD5, stronger effect = lower value 0.969 | S. cerevisiae deletion strains, locus YPL031C, strain PHO85, stronger effect = lower value 0.774 | S. cerevisiae deletion strains, locus YPL153C, strain RAD53, stronger effect = lower value 0.716 | S. cerevisiae deletion strains, locus YPL204W, strain HRR25, stronger effect = lower value 0.795 | S. cerevisiae deletion strains, locus YPL209C, strain IPL1, stronger effect = lower value 0.973 | S. cerevisiae deletion strains, locus YPR025C, strain CCL1, stronger effect = lower value 0.965 | S. cerevisiae deletion strains, locus YPR106W, strain ISR1, stronger effect = lower value 0.97 | S. cerevisiae deletion strains, locus YPR111W, strain DBF20, stronger effect = lower value 0.982 | S. cerevisiae deletion strains, strain NNK1, stronger effect = lower value 0.968 | S. cerevisiae deletion strains, strain TSCII, stronger effect = lower value 0.97
active: [2] 0.645 | S. cerevisiae deletion strains, locus YHR082C, strain KSP1, stronger effect = lower value 0.607 | S. cerevisiae deletion strains, locus YKL048C, strain ELM1, stronger effect = lower value 0.791 | S. cerevisiae deletion strains, locus YKL101W, strain HSL1, stronger effect = lower value 0.714 | S. cerevisiae deletion strains, locus YLR113W, strain HOG1, stronger effect = lower value 0.721 | S. cerevisiae deletion strains, locus YPL256C, strain CLN2, stronger effect = lower value 0.728
